Measured values reported in PubChem BioAssay (Tox21).
Records with an inconclusive call do not appear. Active and inactive are the calls of the source. Calls come from the whole dose curve; as a rule, active = well fitted curve in the direction sought with a large enough effect in the repeat runs; inconclusive = weak or mixed curves; inactive = no such curve, though single readings can be large; an effect the other way counts as inactive or inconclusive.

Legend:
[1] = A CellTox Green Cytotoxicity Assay to monitor cytotoxicity in HEK293 cells - 40 hour (AID 1224871); note: nearly all actives have a fitted effect of over 45% in size
Method in brief: (§1)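 Tox21 screen in HEK293: membrane-impermeant cyanine dye fluoresces on binding dead-cell DNA; compound pinned 5 h post-seeding, plates held at 37 C, signal read repeatedly through 40 h.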

[2] = qHTS RealTime-Glo MT Cell Viability Assay in HEK293 cells - 16 hour (AID 1224872); note: top concentration of the series differs between compounds; nearly all actives have a fitted effect of over 50% in size
Method in brief: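 Viability tracked continuously by luminescence as live cells reduce a prosubstrate for NanoLuc; HEK293 cells preincubated 5 h, compound-treated at 37 C, and read at 0, 8, 16, 24, 32 and 40 h.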

[3] = qHTS RealTime-Glo MT Cell Viability Assay in HepG2 cells - 8 hour (AID 1224873); note: nearly all actives have a fitted effect of over 55% in size
Method in brief: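 Real-time viability: cells seeded at 600 per well together with NanoLuc and cell-permeant prosubstrate, compounds added after 5 h incubation. Luminescence tracked at 0, 8, 16, 24, 32 and 40 h of exposure.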

[4] = qHTS RealTime-Glo MT Cell Viability Assay in HEK293 cells - 40 hour (AID 1224874); settings: RealTime-Glo luminescence; max response: stronger effect = lower value; note: nearly all actives have a fitted effect of over 50% in size
Method in brief: (§2)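 HEK293 + NanoLuc + prosubstrate, 600 cells/well; 5 h, 37 C/5% CO2; compound 23 nL in DMSO by pintool; 37 C; luminescence read at 0, 8, 16, 24, 32 and 40 h time points.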

[5] = A CellTox Green Cytotoxicity Assay to monitor cytotoxicity in HEK293 cells - 24 hour (AID 1224875); note: series mostly up to about 77 µM; nearly all actives have a fitted effect of over 45% in size
Method in brief: as §1

[6] = A CellTox Green Cytotoxicity Assay to monitor cytotoxicity in HepG2 cells - 16 hour (AID 1224876); note: nearly all actives have a fitted effect of over 45% in size
Method in brief: (§3)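 Measurements at 0, 8, 16, 24, 32 and 40 h of treatment captured CellTox Green fluorescence in HepG2 cells that had been co-plated with reagent and preincubated 5 h at 37 C/5% CO2.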

[7] = qHTS RealTime-Glo MT Cell Viability Assay in HepG2 cells - 32 hour (AID 1224877); note: nearly all actives have a fitted effect of over 55% in size
Method in brief: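 Viability was tracked continuously by NanoLuc luminescence from prosubstrate reduced by living HepG2 cells, at successive time points over 40 h of compound exposure. Cells with reagent were preincubated 5 h at 37 °C before compound addition.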

[8] = A CellTox Green Cytotoxicity Assay to monitor cytotoxicity in HepG2 cells - 24 hour (AID 1224878); note: nearly all actives have a fitted effect of over 45% in size
Method in brief: as §3

[9] = A CellTox Green Cytotoxicity Assay to monitor cytotoxicity in HepG2 cells - 40 hour (AID 1224879); note: nearly all actives have a fitted effect of over 40% in size
Method in brief: as §3

[10] = qHTS RealTime-Glo MT Cell Viability Assay in HEK293 cells - 0 hour (AID 1224880)
Method in brief: as §2
% is set by controls: 0 for no effect and ±100 for the full control effect.

Cc1ccc(=O)n(-c2ccccc2)c1
inactive: Potency [1] | Potency [2] | Potency [3] | max response [4] 1.08% | Potency [5] | Potency [6] | Potency [7] | Potency [8] | Potency [9] | Potency [10]

C[C@@H]1CCN(C(=O)[C@H](CCCN=C(N)N)NS(=O)(=O)c2cccc3c2NC[C@H](C)C3)[C@@H](C(=O)O)C1
inactive: Potency [1] | Potency [2] | Potency [3] | max response [4] 4.96% | Potency [5] | Potency [6] | Potency [7] | Potency [8] | Potency [9] | Potency [10]

CC(C)OC(=O)c1ccccc1
inactive: Potency [1] | Potency [2] | Potency [3] | max response [4] 0.492% | Potency [5] | Potency [6] | Potency [7] | Potency [8] | Potency [9] | Potency [10]

C[N+](C)(C)CC(O)CC(=O)[O-] (stereo not given)
inactive: Potency [1] | Potency [2] | Potency [3] | max response [4] -3.45% | Potency [5] | Potency [6] | Potency [7] | Potency [8] | Potency [9] | Potency [10]

NS(=O)(=O)c1cc2c(cc1Cl)NC(C1CC3C=CC1C3)NS2(=O)=O (stereo not given)
inactive: Potency [1] | Potency [2] | Potency [3] | max response [4] 11.9% | Potency [5] | Potency [7] | Potency [8] | Potency [9] | Potency [10]

Brc1c(NC2=NCCN2)ccc2nccnc12
inactive: Potency [1] | Potency [2] | Potency [3] | max response [4] -1.41% | Potency [5] | Potency [6] | Potency [7] | Potency [9] | Potency [10]

C[C@](N)(Cc1ccc(O)cc1)C(=O)O
inactive: cytotoxicity increase [1] 1.26% [at 6.97 µM] | activity change, negative = cytotoxicity [2] 1.36% [at 6.97 µM] | viability change, negative = cytotoxic [3] 1.11% [at 6.97 µM] | max response [4] 0.763% | activity change [5] 2.77% [at 6.97 µM, stronger effect = higher value] | cytotoxicity increase [6] -1.17% [at 6.97 µM] | activity change, negative = cytotoxic [7] 3.47% [at 6.97 µM] | cytotoxicity [8] -1.48% [at 6.97 µM] | cytotoxicity increase [9] -2.6% [at 6.97 µM] | activity change, negative = cytotoxicity [10] 0.416% [at 6.97 µM]

CCC(C)S (stereo not given)
inactive: cytotoxicity increase [1] -0.869% [at 2.72 µM] | activity change, negative = cytotoxicity [2] 0.797% [at 2.72 µM] | viability change, negative = cytotoxic [3] 0.999% [at 2.72 µM] | max response [4] 2.1% | activity change [5] 2.02% [at 2.72 µM, stronger effect = higher value] | cytotoxicity increase [6] 0.507% [at 2.72 µM] | activity change, negative = cytotoxic [7] -0.778% [at 2.72 µM] | cytotoxicity increase [9] -0.0934% [at 2.72 µM] | activity change, negative = cytotoxicity [10] 2.99% [at 2.72 µM]

NS(=O)(=O)c1ccc(C(=O)O)cc1
inactive: Potency [1] | Potency [2] | Potency [3] | max response [4] -0.921% | Potency [5] | Potency [6] | Potency [7] | Potency [9] | Potency [10]

CC(C)NCC(O)c1ccc(NS(C)(=O)=O)cc1 (stereo not given)
inactive: Potency [1] | Potency [2] | Potency [3] | max response [4] 4.96% | Potency [5] | Potency [6] | Potency [7] | Potency [8] | Potency [9] | Potency [10]

CN1C(=O)N(C)C(O)C1O (stereo not given)
inactive: Potency [1] | Potency [2] | Potency [3] | max response [4] 1.97% | Potency [5] | Potency [7] | Potency [8] | Potency [9] | Potency [10]

COC(=O)[C@@H](N)Cc1ccc(O)c(O)c1
inactive: Potency [1] | Potency [2] | Potency [3] | max response [4] 2.16% | Potency [5] | Potency [6] | Potency [7] | Potency [8] | Potency [9] | Potency [10]

CC(C)NCCCC1(C(N)=O)c2ccccc2-c2ccccc21
inactive: Potency [1] | Potency [2] | Potency [3] | max response [4] -19.1% | Potency [5] | Potency [6] | Potency [7] | Potency [9]

O=C(O)COc1nn(Cc2ccccc2)c2ccccc12
inactive: Potency [1] | Potency [2] | Potency [3] | max response [4] 3.59% | Potency [5] | Potency [6] | Potency [7] | Potency [8] | Potency [9] | Potency [10]

Cc1cc2c(cc1S(N)(=O)=O)S(=O)(=O)CCC2
inactive: Potency [1] | Potency [2] | Potency [3] | max response [4] 2.68% | Potency [5] | Potency [6] | Potency [7] | Potency [8] | Potency [9] | Potency [10]

COc1nc(N)nc2c1ncn2[C@@H]1O[C@H](CO)[C@@H](O)[C@@H]1O
inactive: Potency [1] | Potency [2] | Potency [3] | max response [4] 14.1% | Potency [5] | Potency [7] | Potency [8] | Potency [9] | Potency [10]

CCC(C)C1CCCCC1=O (stereo not given)
inactive: Potency [1] | Potency [2] | Potency [3] | max response [4] 7.3% | Potency [5] | Potency [6] | Potency [7] | Potency [9] | Potency [10]

N=C(N)c1ccc(OCCCOc2ccc(C(=N)N)cc2)cc1
inactive: Potency [1] | Potency [2] | Potency [3] | max response [4] 1.81% | Potency [5] | Potency [6] | Potency [7] | Potency [9] | Potency [10]

CCN(Cc1ccncc1)C(=O)C(CO)c1ccccc1 (stereo not given)
inactive: Potency [1] | Potency [2] | Potency [3] | max response [4] 5.99% | Potency [5] | Potency [6] | Potency [7] | Potency [9]

CCCc1cc(C(N)=S)ccn1
inactive: Potency [1] | Potency [2] | Potency [3] | max response [4] 2.82% | Potency [5] | Potency [6] | Potency [7] | Potency [8] | Potency [9] | Potency [10]

C=COCC1CCC(CO)CC1 (stereo not given)
inactive: Potency [1] | Potency [2] | Potency [3] | max response [4] 11.5% | Potency [5] | Potency [7] | Potency [8] | Potency [9] | Potency [10]

NC(=O)Nc1ccccc1
inactive: Potency [1] | Potency [2] | Potency [3] | max response [4] 3.44% | Potency [5] | Potency [6] | Potency [7] | Potency [9] | Potency [10]

O=C1NC(=O)[C@@]2(CCOc3ccc(F)cc32)N1
inactive: Potency [1] | Potency [2] | Potency [3] | max response [4] 10% | Potency [5] | Potency [6] | Potency [7] | Potency [9] | Potency [10]
